Reference: article PMC7819943, “Rice protein-binding microarrays: a tool to detect cis-acting elements near promoter regions in rice”
Over roughly 68,000 sequences, “fluorescence intensity (a.u.)” has its median near 9,100; the highest 2% begin near 16,000. The sample as a whole holds a higher share of the highest values than the screen did.

Each sequence was assayed against OsWRKY34 (Oryza sativa, UniProt Q0JBA9 1-250) (assay: protein-binding microarray (RPBM); PBS, 2% BSA, 51.3 ng/ul salmon testes DNA, 50 uM zinc acetate, 200 nM TF, 25 C, 1 h; high values mean tight binding). Conditions: protein: recombinant; tags: N-terminal polyhistidine and DsRed monomer fusion (pET32a); label: CyDye5-dUTP incorporated in the synthesized complementary strand; 3' TTTTT single-stranded linker to array surface; dsDNA, one strand shown.
Sequence of OsWRKY34 (Q0JBA9 entry or part of it): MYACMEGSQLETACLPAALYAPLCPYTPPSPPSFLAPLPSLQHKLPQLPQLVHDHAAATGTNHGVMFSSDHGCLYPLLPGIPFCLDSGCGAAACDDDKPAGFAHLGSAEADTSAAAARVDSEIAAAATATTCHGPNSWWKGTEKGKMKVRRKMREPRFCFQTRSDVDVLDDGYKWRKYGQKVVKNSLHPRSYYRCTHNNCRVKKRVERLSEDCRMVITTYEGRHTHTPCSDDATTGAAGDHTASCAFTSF
Method in brief: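 The binding signal is fluorescence intensity per array feature (arbitrary units). Readings came from an Axon 4000B scanner after a washed, 2% BSA-blocked, double-stranded custom Agilent array had been incubated for 1 h at 25 °C with 200 nM protein and 50 µM zinc acetate. The protein was a Ni–NTA-purified transcription factor fused N-terminally to polyhistidine and DsRed, expressed in E. coli BL21-CodonPlus.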
For “CCGTTCGCCACGTCCATCCGTTTTCTGTGCCATAGGCAGGCGGAGTCACCTAGTGCAG”, the binding signal was 9340 fluorescence intensity (a.u.). “GCGTGCTAAACCCTTGTGATCCGTGTATTTAACCACCTTCCGGAGTCACCTAGTGCAG” was tested, and the binding signal was 11700 fluorescence intensity (a.u.). “ATTGGATCGGATCAGATCCCTTTTGCGCACCACTCGCCTTCGGAGTCACCTAGTGCAG” was tested, and the binding signal was 8750 fluorescence intensity (a.u.). For “TCGAGGAGTGGATGGACGGATGGGTGGGTCATCACTGGTCCGGAGTCACCTAGTGCAG”, the binding signal was 8840 fluorescence intensity (a.u.). With “CCTCACGCAATTCCACAACTGCTGCTCCCACCCTCATCAGCGGAGTCACCTAGTGCAG” the binding signal was 9580 fluorescence intensity (a.u.). With “TTTGCAATATCAGGGGTGTGTTACATATGTATTTCGATTTCGGAGTCACCTAGTGCAG” the binding signal was 12400 fluorescence intensity (a.u.). “TCTACCCGCCTTCCTTTTAGTCCCCGCGTCTCCACAAAATCGGAGTCACCTAGTGCAG” was tested, and the binding signal was 10100 fluorescence intensity (a.u.). For “TATTTTCCGTGTGTACCGTTCCGGTTATCAATACCAGCGCCGGAGTCACCTAGTGCAG”, the binding signal was 8380 fluorescence intensity (a.u.). “TCATCCCACCGACGTCAGCAAGCCATCGCCATCAAGCCCACGGAGTCACCTAGTGCAG” was tested, and the binding signal was 9760 fluorescence intensity (a.u.). For “GCCATCAAGCTACGCCATTCAGCATTGCAACGACGACGTCCGGAGTCACCTAGTGCAG”, the binding signal was 64300 fluorescence intensity (a.u.). “CAGCCGCCCTACGTCAGCCAAGTCCAACGACAACGCCCAACGGAGTCACCTAGTGCAG” was tested, and the binding signal was 8200 fluorescence intensity (a.u.). With “ACCTCTGCTGATTCTTCTTGCTGTTTCTTTGTTGCGCATTCGGAGTCACCTAGTGCAG” the binding signal was 11500 fluorescence intensity (a.u.). For “CACCTCGCGCCGCGCCCCATCCTTATCGTCATGACACGCCCGGAGTCACCTAGTGCAG”, the binding signal was 8810 fluorescence intensity (a.u.). In the case of “TGGAGAGCGTTGCTTTTTTTGGGCGGGTTTGGATTTTTATCGGAGTCACCTAGTGCAG”, the binding signal is reported as 21600 fluorescence intensity (a.u.). For “TTGCTTGTCTGTTTGTTTTATTTATTTATGACGTCATTATCGGAGTCACCTAGTGCAG”, the binding signal was 12600 fluorescence intensity (a.u.). For “TCTTAGTATCCTTGGTTGTTGGATTTTTAGTTTGCTTTATCGGAGTCACCTAGTGCAG”, the binding signal was 9350 fluorescence intensity (a.u.). In the case of “AACTCTGGCACGATTTTTTTTATTGCAGTTTTCGTCGGATCGGAGTCACCTAGTGCAG”, the binding signal is reported as 11400 fluorescence intensity (a.u.). “GTTGGTTTTGGGGTTTTGGAGCGTTGCGGATTGCCACGGCCGGAGTCACCTAGTGCAG” was tested, and the binding signal was 10300 fluorescence intensity (a.u.). In the case of “GGTTTTTTTTGGATTTATTGCTTTGTCACGTCTGGATCGTCGGAGTCACCTAGTGCAG”, the binding signal is reported as 20500 fluorescence intensity (a.u.). For “GAGGAGCTCGCCAATTGTTCCGCGTCATATCGCCAGCTCTCGGAGTCACCTAGTGCAG”, the binding signal was 9060 fluorescence intensity (a.u.). For “GTCATTTTGTCTTTTTCTCTAAGTCAAACTTCTTTAATTTCGGAGTCACCTAGTGCAG”, the binding signal was 10900 fluorescence intensity (a.u.). “CCTCTAAATTTTAAGATTTTTTTAATCATTTTACCATTTTCGGAGTCACCTAGTGCAG” was tested, and the binding signal was 65200 fluorescence intensity (a.u.). In the case of “ATAGTTGGTGTGTTTATGTAGACTTATTCTATTTTGACGTCGGAGTCACCTAGTGCAG”, the binding signal is reported as 10400 fluorescence intensity (a.u.). In the case of “GATTCTAGTCAAATTTCTTTTAATTTTGACTACGTTTATACGGAGTCACCTAGTGCAG”, the binding signal is reported as 11200 fluorescence intensity (a.u.). “TCATTTTGACTTTTTTTAGTCAAACTCTTTTAATTTTAATCGGAGTCACCTAGTGCAG” was tested, and the binding signal was 19600 fluorescence intensity (a.u.). “TACCATTTCTTTCTTGCTTTTTTAATGCCTAAATCATCTTCGGAGTCACCTAGTGCAG” was tested, and the binding signal was 8050 fluorescence intensity (a.u.). “GTTGCTGGTTTTGTTAGTTTGGTGACCTTGACTTGTAAGACGGAGTCACCTAGTGCAG” was tested, and the binding signal was 8670 fluorescence intensity (a.u.). For “TCGTTGACTTTTTTCTTAGTCAAATTTCTTTAAGTTTGACCGGAGTCACCTAGTGCAG”, the binding signal was 42400 fluorescence intensity (a.u.). In the case of “AGGAGCCAGACTTAGTTGGTGTAAGCCATTTACTAGTTGACGGAGTCACCTAGTGCAG”, the binding signal is reported as 22800 fluorescence intensity (a.u.). For “AACCTCTCATTTAATAAGATTCATCACAGTCTTTTTTTTTCGGAGTCACCTAGTGCAG”, the binding signal was 9990 fluorescence intensity (a.u.). In the case of “AGTAATTTGACTTTTTCCTTAATCAAACTTCTTTAAGTTTCGGAGTCACCTAGTGCAG”, the binding signal is reported as 10600 fluorescence intensity (a.u.). “GACTTGATTTTTTTTCTTAATTTGACCTTTTAATTTCAAACGGAGTCACCTAGTGCAG” was tested, and the binding signal was 8080 fluorescence intensity (a.u.). “CATGTAATTCTCTTCACTTTTGCTTGTTTGGGTTGTGAAACGGAGTCACCTAGTGCAG” was tested, and the binding signal was 10100 fluorescence intensity (a.u.). “TTTTTCGCACGTTCTCTTTCGCCCTGTTTTTTTTGAAAGACGGAGTCACCTAGTGCAG” was tested, and the binding signal was 13300 fluorescence intensity (a.u.). For “CCGGTCCTTCACCCACTTCAGCTTCACGTTCACCAGCGTCCGGAGTCACCTAGTGCAG”, the binding signal was 10200 fluorescence intensity (a.u.). “ATTTTTATACGGACTCTAAACTCTACTTTTAATTTTATTACGGAGTCACCTAGTGCAG” was tested, and the binding signal was 8490 fluorescence intensity (a.u.). For “TATGGGTAGGTTCTTGTTCTATGGGGCAGGGGTCTTAAAGCGGAGTCACCTAGTGCAG”, the binding signal was 17100 fluorescence intensity (a.u.). “TAGTCCACCTTTTATTACCCAAGTTTCAATTTGGACCACCCGGAGTCACCTAGTGCAG” was tested, and the binding signal was 9740 fluorescence intensity (a.u.). In the case of “TATTACTACCTTCATATTTTAATGTATGACGCCGTTGACTCGGAGTCACCTAGTGCAG”, the binding signal is reported as 11900 fluorescence intensity (a.u.). “TTTTGGTACGTTATTAGTGTGTGTATCAGTTTTTAAGTTCCGGAGTCACCTAGTGCAG” was tested, and the binding signal was 9430 fluorescence intensity (a.u.). For “TTCTTATTCTGTCGGTTGTGTGGTGGCAGGGCAGTTAATTCGGAGTCACCTAGTGCAG”, the binding signal was 8630 fluorescence intensity (a.u.). For “TTCTCTCTCTATCTCTCATTTATATATTTAATATATTTGTCGGAGTCACCTAGTGCAG”, the binding signal was 9250 fluorescence intensity (a.u.). “TGTGCGCGTGTTGTTTTTTTGGCTTCTTTTTCGCTTGCCACGGAGTCACCTAGTGCAG” was tested, and the binding signal was 11400 fluorescence intensity (a.u.). In the case of “CAGTATCTTACTTCTCAGCTGCTCAATCATCAGCTGCCACCGGAGTCACCTAGTGCAG”, the binding signal is reported as 9310 fluorescence intensity (a.u.). “GGCGATCCGGCTTAACTACTTTGTTTGTTTCTCTGTGCAACGGAGTCACCTAGTGCAG” was tested, and the binding signal was 8480 fluorescence intensity (a.u.). “GCAGTCGGTTCGCGTTTGTTTTTTTTCTTTCTTTCTTTTTCGGAGTCACCTAGTGCAG” was tested, and the binding signal was 18400 fluorescence intensity (a.u.).
